Experimental data taken from the supplement of paper PMC8728848.
This is one part of a sample in which the strongest signals are shown more often than they occur.

Experiments:
Experiment in all cases: glycan array binding signal (z-score within array); higher = stronger binding
Conditions in all cases: glycan notation: IUPAC condensed, linker removed
[1] = target: GalNAc(b1-3)Gal(a1-4)Gal(b1-4)GlcNAc
In short: (§1)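 The Consortium for Functional Glycomics database supplied 3228 glycan arrays, of which those lacking an available protein sequence were dropped. The binding signal, a within-array Z-score, was averaged across arrays of the same protein sequence and across linkers. Negative scores can be read as non-binding.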

[2] = target: GalNAc(b1-3)Gal(a1-6)Gal(b1-4)Glc
In short: as §1

[3] = target: Glc(a1-4)Glc(a1-4)Glc(a1-4)Glc
In short: as §1

[4] = target: GlcNAc(a1-4)Gal(b1-4)GlcNAc(b1-3)Gal(b1-4)GlcNAc(b1-3)Gal(b1-4)GlcNAc
In short: as §1

GlcNAc(b1-3)Gal = target: GlcNAc(b1-3)Gal
In short: as §1

GlcNAc(b1-3)Gal(b1-4)Glc = target: GlcNAc(b1-3)Gal(b1-4)Glc
In short: as §1

[5] = target: GlcNAc(b1-3)Gal(b1-4)GlcNAc
In short: as §1

[6] = target: GlcNAc(b1-3)Gal(b1-4)GlcNAc(b1-3)Gal(b1-4)GlcNAc(b1-2)[GlcNAc(b1-3)Gal(b1-4)GlcNAc(b1-3)Gal(b1-4)GlcNAc(b1-6)]Man(a1-6)[GlcNAc(b1-3)Gal(b1-4)GlcNAc(b1-3)Gal(b1-4)GlcNAc(b1-2)Man(a1-3)]Man(b1-4)GlcNAc(b1-4)[Fuc(a1-6)]GlcNAc
In short: as §1

[7] = target: GlcNAc(b1-3)Gal(b1-4)GlcNAc(b1-3)Gal(b1-4)GlcNAc(b1-3)Gal(b1-4)GlcNAc(b1-2)[GlcNAc(b1-3)Gal(b1-4)GlcNAc(b1-3)Gal(b1-4)GlcNAc(b1-3)Gal(b1-4)GlcNAc(b1-6)]Man(a1-6)[GlcNAc(b1-3)Gal(b1-4)GlcNAc(b1-3)Gal(b1-4)GlcNAc(b1-3)Gal(b1-4)GlcNAc(b1-2)Man(a1-3)]Man(b1-4)GlcNAc(b1-4)[Fuc(a1-6)]GlcNAc
In short: as §1

[8] = target: GlcNAc(b1-3)Gal(b1-4)GlcNAc(b1-3)Gal(b1-4)GlcNAc(b1-3)Gal(b1-4)GlcNAc(b1-3)Gal(b1-4)GlcNAc(b1-2)[GlcNAc(b1-3)Gal(b1-4)GlcNAc(b1-3)Gal(b1-4)GlcNAc(b1-3)Gal(b1-4)GlcNAc(b1-3)Gal(b1-4)GlcNAc(b1-6)]Man(a1-6)[GlcNAc(b1-3)Gal(b1-4)GlcNAc(b1-3)Gal(b1-4)GlcNAc(b1-3)Gal(b1-4)GlcNAc(b1-3)Gal(b1-4)GlcNAc(b1-2)Man(a1-3)]Man(b1-4)GlcNAc(b1-4)[Fuc(a1-6)]GlcNAc
In short: as §1

[9] = target: GlcNAc(b1-4)GlcNAc(b1-4)GlcNAc
In short: as §1

[10] = target: GlcNAc(b1-6)Gal(b1-4)GlcNAc
In short: as §1

Kdn(a2-6)Gal(b1-4)GlcNAc = target: Kdn(a2-6)Gal(b1-4)GlcNAc
In short: as §1

[11] = target: Man(a1-2)Man(a1-6)[Man(a1-3)]Man(a1-6)[Man(a1-2)Man(a1-2)Man(a1-3)]Man(b1-4)GlcNAc(b1-4)GlcNAc
In short: as §1

Man(a1-6)Man = target: Man(a1-6)Man
In short: as §1

[12] = target: Neu5Ac(a2-3)Gal(b1-3)GlcNAc(b1-2)Man
In short: as §1

[13] = target: Neu5Ac(a2-3)Gal(b1-3)[GlcNAc(b1-6)]GalNAc
In short: as §1

[14] = target: Neu5Ac(a2-3)Gal(b1-3)[Neu5Ac(a2-6)]GlcNAc(b1-3)[Fuc(a1-3)[Gal(b1-4)]GlcNAc(b1-6)]Gal(b1-4)Glc
In short: as §1

[15] = target: Neu5Ac(a2-3)Gal(b1-3)]Neu5Ac(a2-3)Gal(b1-4)]GlcNAc
In short: as §1

[16] = target: Neu5Ac(a2-3)Gal(b1-4)GlcNAc(b1-3)Gal(b1-4)GlcNAc(b1-3)Gal(b1-4)GlcNAc
In short: as §1

[17] = target: Neu5Ac(a2-3)Gal(b1-4)GlcNAc(b1-3)Gal(b1-4)[Fuc(a1-3)]GlcNAc
In short: as §1

[18] = target: Neu5Ac(a2-3)Gal(b1-4)[Fuc(a1-3)]GlcNAc(b1-3)GalNAc
In short: as §1

[19] = target: Neu5Ac(a2-3)[GalNAc(b1-4)]Gal(b1-4)Glc
In short: as §1

Neu5Ac(a2-6)Gal(b1-4)Glc = target: Neu5Ac(a2-6)Gal(b1-4)Glc
In short: as §1

[20] = target: Neu5Ac(a2-6)Gal(b1-4)GlcNAc
In short: as §1

[21] = target: Neu5Ac(a2-6)Gal(b1-4)GlcNAc(b1-3)Gal(b1-4)GlcNAc
In short: as §1

[22] = target: Neu5Ac(a2-6)Gal(b1-4)GlcNAc(b1-3)Gal(b1-4)GlcNAc(b1-3)Gal(b1-4)GlcNAc(b1-2)Man(a1-3)[Neu5Ac(a2-6)Gal(b1-4)GlcNAc(b1-3)Gal(b1-4)GlcNAc(b1-3)Gal(b1-4)GlcNAc(b1-2)Man(a1-6)]GalNAc
In short: as §1

Neu5Ac(a2-6)GalNAc = target: Neu5Ac(a2-6)GalNAc
In short: as §1

[23] = target: Neu5Ac(a2-8)Neu5Ac(a2-8)Neu5Ac(a2-8)Neu5Ac(a2-3)[GalNAc(b1-4)]Gal(b1-4)Glc
In short: as §1

Neu5Ac(b2-6)GalNAc = target: Neu5Ac(b2-6)GalNAc
In short: as §1

[24] = target: Neu5Gc(a2-3)Gal(b1-4)GlcNAc(b1-3)Gal(b1-4)GlcNAc(b1-2)Man(a1-3)[Neu5Gc(a2-3)Gal(b1-4)GlcNAc(b1-3)Gal(b1-4)GlcNAc(b1-2)Man(a1-6)]Man(b1-4)GlcNAc(b1-4)GlcNAc
In short: as §1

[25] = target: Neu5Gc(a2-8)Neu5Gc(a2-3)Gal(b1-4)GlcNAc
In short: as §1

B1: Epa19 (Candida glabrata) (protein)
chain: MGSSHHHHHHSSGLVPRGSHMASSKDPTRFPIGCSPQVLKTQPGLAVKLYSYGHPVPGCSYITYQYPDFPRSGYKKERKLADITGVNGKIDIDLKPNDPCRVLTGHLPSNYNYPDTLTYTNFTMILYGYFQPKVTGYHTFNLEADDLLFMNLGAGNAFDCCKAESTLDNFGNYQSYSLWGSDYAKANITVFLVSGVYYPIRLFYVNRDNNAVIDFSFTTEFDKEKVHDFTSYFFSASDGEQCPGSV
[1]
  glycan array binding signal (z-score): -0.192
[2]
  glycan array binding signal (z-score): -0.525
[3]
  glycan array binding signal (z-score): 0.084
[4]
  glycan array binding signal (z-score): -0.551
GlcNAc(b1-3)Gal
  glycan array binding signal (z-score): -1.24
GlcNAc(b1-3)Gal(b1-4)Glc
  glycan array binding signal (z-score): -0.077
[5]
  glycan array binding signal (z-score): -0.29
[6]
  glycan array binding signal (z-score): 3.06
[7]
  glycan array binding signal (z-score): 2.24
[8]
  glycan array binding signal (z-score): 2.39
[9]
  glycan array binding signal (z-score): -0.295
[10]
  glycan array binding signal (z-score): 0.368
Kdn(a2-6)Gal(b1-4)GlcNAc
  glycan array binding signal (z-score): -0.099
[11]
  glycan array binding signal (z-score): -0.373
Man(a1-6)Man
  glycan array binding signal (z-score): 0.479
[12]
  glycan array binding signal (z-score): -1.47
[13]
  glycan array binding signal (z-score): -0.681
[14]
  glycan array binding signal (z-score): -0.06
[15]
  glycan array binding signal (z-score): 1.09
[16]
  glycan array binding signal (z-score): 0.026
[17]
  glycan array binding signal (z-score): -0.678
[18]
  glycan array binding signal (z-score): 3.04
[19]
  glycan array binding signal (z-score): 0.603
Neu5Ac(a2-6)Gal(b1-4)Glc
  glycan array binding signal (z-score): -0.768
[20]
  glycan array binding signal (z-score): -0.869
[21]
  glycan array binding signal (z-score): -1.3
[22]
  glycan array binding signal (z-score): 3.53
Neu5Ac(a2-6)GalNAc
  glycan array binding signal (z-score): -0.465
[23]
  glycan array binding signal (z-score): -0.059
Neu5Ac(b2-6)GalNAc
  glycan array binding signal (z-score): -0.238
[24]
  glycan array binding signal (z-score): -0.264
[25]
  glycan array binding signal (z-score): -0.386
